The test system of this test is MDA-MB-468 breast. Put plainly: NCI-60 one-dose screen, 48 h (100 = growth as untreated, 0 = no growth, -100 = all killed). Particulars: 10 µM unless noted.

About 83,000 compounds went through this panel and 20% of them were active in at least one assay; those are over-represented in the sample as a whole.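 In brief: 96-well plates, 48 h treatment, single concentration, percent growth endpoint.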 A number with no mark means an inactive call. The source made the active and inactive calls. How the source made its calls: active means growth percent below 10; inactive means the rest.

Regarding `COc1ccc(N/C=C/C2=[N+](C)c3ccccc3C2(C)C)c(OC)c1`, the growth was 80.5%. As for `COC(=O)c1cc(-c2ccccc2)[nH]c1N/N=C/c1c(Cl)cccc1Cl`, the growth is -7.8% (active). `ClCCOCCOc1ccc(C2CCCCC2)cc1`: the growth was 91.2%.

For `Cc1cnc(N)s1`, the growth was 102%.

In the case of `CCn1c(SCC(=O)c2ccc(Br)cc2)nnc1-c1cc2c([nH]c3ccccc32)c(-c2cccc(O)c2)n1`, the growth was 83.9%. Consider `C=C(C)COc1ccc(C(C)(C)C)cc1`, for which the growth is 91.2%.

With `COc1ccc(/C=C2\N=C3SC=C(N)N3C2=O)cc1`, the growth was -31.9% (active). Under `CCOC(=O)c1c(CN2CCN(C)CC2)nc2ccc(Cl)cc2c1-c1ccccc1` stands 63.7%. On to `OCCS`, for which the growth was 100%. `N=C(N)c1nn(C2OC(CO)C(O)C2O)c2nc[nH]c(=O)c12` (configuration not stated): the growth was -59% (active). Under `COc1cc(/C=C2\Oc3cc(OCC(=O)c4ccccc4)ccc3C2=O)cc(OC)c1OC` stands 97%; under `Clc1nc(Oc2ccccc2)nc(-c2cn(-c3ccccc3)c3ccccc23)n1`, 88.2%; under `CCCCOc1ccc(/C=N/Nc2cc(C)nc3ccc(Cl)cc23)cc1`, -65.9% (active).

For `Cc1cc(N(CCCNc2ccnc3cc(Cl)ccc23)Cc2cccs2)nc(Cl)n1`, the growth is 1.63% (active). For `COc1ccc(NC(=O)Cn2c(=O)sc3c(-c4ccc(Cl)cc4)cc(-c4ccc(Cl)cc4)nc32)cc1`, the growth is 114%.

As to `COc1ccc(Cl)cc1-n1nnc(-c2nc3ccccc3[nH]2)c1N`, the growth was 63.2%. Under `COc1cc(NC(=O)c2cccc(-c3cc(=O)c4c(OC)c(OC)c(OC)cc4o3)c2)cc(OC)c1OC` stands 47.4%.

Values taken from PubChem BioAssay (NCI).
